Reference: PubChem BioAssay (NCATS)
Inconclusive results are not listed. The source made the active and inactive calls. Unless noted, the call rests on the fitted dose curve; in most records, active means well fitted curve in the direction sought with a large enough effect; inconclusive means small, poorly fitted or top-dose-only effect, or another doubt; inactive means no such curve, though single readings can be large; an effect the other way counts as inactive or inconclusive.

Columns and labels:
[1] = target: Glucocorticoid receptor (Homo sapiens) (UniProt P04150); assay: qHTS assay for small molecule agonists of glucocorticoid receptor signaling (AID 588532; active means well fitted curve in the direction sought with a large enough effect in the signal ratio, with a control signal flat; the % refers to the signal ratio;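 further: 100% = dexamethasone at 0.1 µM and 0% = DMSO only wells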); conditions: HeLa MMTV-bla, beta-lactamase ratio, agonist, 18 h; stronger effect = higher value; percent of dexamethasone control, DMSO zero
In short: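 HeLa GRE-bla reporter cells; 18 h compound exposure at 37 C; 2 h CCF4 loading at room temperature; fluorescence at 460 and 530 nm; EC50 by Hill equation.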

[2] = target: Glucocorticoid receptor (Homo sapiens) (UniProt P04150); assay: qHTS assay for small molecule antagonists of glucocorticoid receptor signaling (AID 588533; active means well fitted inhibition curve with a large enough effect in the signal ratio, with a control signal flat, not every such curve was filed as active; the % refers to the signal ratio;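 further: cells stimulated with 2 nM dexamethasone as agonist; on the % scale 0 is the no-effect control and ±100 the full control effect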); conditions: HeLa MMTV-bla, GRE beta-lactamase ratio, antagonist mode, 18 h; series mostly up to 76.8 µM
In short: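 Antagonist-mode qHTS: compound titrations added to GRE-bla HeLa cells, then dexamethasone 2 nM final; 18 h, 37 C. CCF4 FRET fluorescence normalized to dexamethasone and DMSO; IC50 from Hill fit.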

[3] = qHTS assay for small molecule antagonists of peroxisome proliferator-activated receptor delta signaling (AID 588535; active means well fitted inhibition curve with a large enough effect in the signal ratio, with a control signal flat, not every such curve was filed as active; the % refers to the signal ratio;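 on max response: cells co-treated with a PPAR-delta agonist as stimulator during compound exposure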); conditions: HEK293T PPARd-UAS-bla, beta-lactamase FRET ratio, 18 h; 460 nm channel
In short: (§1)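 Cells were seeded at 4000 per well in assay medium containing 2% charcoal/dextran FBS and held 5 hrs at 37 C. Compounds were then added for 18 hrs. CCF4 substrate was applied for 2 hrs at room temperature before fluorescence reading.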

[4] = target: Peroxisome proliferator-activated receptor delta (Homo sapiens) (UniProt Q03181); assay: as above; conditions: HEK293T PPARd-UAS-bla, beta-lactamase FRET ratio, 18 h; series mostly up to 76.7 µM
In short: as §1

[5] = target: Vitamin D3 receptor (Homo sapiens) (UniProt P11473); assay: qHTS assay for small molecule agonists of vitamin D receptor signaling (AID 588543; calls by dose curve;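 further: 0% = DMSO basal and 100% = reference agonist control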); conditions: HEK293T VDR-UAS-bla, beta-lactamase ratio, 16 h; series mostly up to 76.8 µM
In short: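 Measured: β-lactamase reporter activity (CCF4, 405 nm excitation, 460/530 nm emission) in HEK293T VDR-UAS-bla cells after 16 h compound exposure at 37 °C. Normalization against 50 nM 1α,25-dihydroxyvitamin D3 and DMSO; Hill-fit EC50.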

[6] = qHTS assay for small molecule agonists of retinoid X receptor alpha signaling (AID 588544; calls by dose curve;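 on activation: 0% = DMSO basal wells and 100% = reference agonist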); conditions: HEK293T RXRa-UAS-bla, beta-lactamase reporter, 18 h; 530 nm emission
[7] = target: Retinoic acid receptor RXR-alpha (Homo sapiens) (UniProt P19793); assay: as above; conditions: HEK293T RXRa-UAS-bla, beta-lactamase reporter, 18 h; series mostly up to 76.7 µM
[8] = target: Thyroid hormone receptor beta (Homo sapiens) (UniProt P10828); assay: qHTS assay for small molecule agonists of thyroid hormone receptor beta signaling (AID 588545; calls by dose curve;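 further: 0% = DMSO only and 100% = 10 nM T3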); conditions: TR-UAS-bla GripTite HEK 293, beta-lactamase ratio, agonist mode, 18 h; series mostly up to 76.7 µM
In short: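 Stimulation of a TR-driven beta-lactamase reporter was quantified in GripTite HEK 293 cells. Compound series ran for 18 hrs; curves were normalized to T3 and DMSO controls and fitted to yield EC50.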

[9] = qHTS assay for small molecule antagonists of retinoid X receptor alpha signaling (AID 588546; active means well fitted inhibition curve with a large enough effect in the signal ratio, with a control signal flat, not every such curve was filed as active; the % refers to the signal ratio;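 further: cells stimulated with 9-cis-retinoic acid as agonist; on the % scale 0 is the no-effect control and ±100 the full control effect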); conditions: HEK293T RXRa-UAS-bla, beta-lactamase ratio, antagonist mode; measured here: W530 green channel, cytotoxicity proxy
In short: (§2)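 Beta-lactamase reporter inhibition, read as CCF4 fluorescence ratio (ex 405, em 460/530 nm) after 2 h at RT. HEK293T UAS-bla cells, 2500/well, were stimulated with 9-cis-RA at 500 or 100 nM final alongside test compound for 18 h at 37 C.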

[10] = target: Retinoic acid receptor RXR-alpha (Homo sapiens) (UniProt P19793); assay: as above; conditions: HEK293T RXRa-UAS-bla, beta-lactamase ratio, antagonist mode
In short: as §2

[11] = qHTS assay for small molecule activators of the p53 signaling pathway (AID 651743; active means well fitted activation curve with a large enough effect in the signal ratio, not every such curve was filed as active; the % refers to the signal ratio; further: % of control where 0% means no effect); conditions: HCT-116 p53RE-bla, beta-lactamase FRET ratio, 16 h; activation: stronger effect = higher value
In short: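 HCT-116 p53RE-bla, 4,000 cells/well; 5 h settle; cpd/DMSO 16 h, 37 C; LiveBLAzer B/G 2 h RT; fluorescence intensity.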

[12] = qHTS assay for environmental chemicals that activate the Aryl hydrocarbon Receptor (AhR) signaling pathway (AID 651777); conditions: 1A2-DRE human hepatoma cells, luciferase, 24 h; activation: stronger effect = higher value; further: % of control where 0% means no effect; nearly all actives have a fitted effect of over 15% in size
In short: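 Following a 24 hr incubation with test chemicals at 37 C and 5% CO2, 1A2-DRE human hepatoma cells received One-Glo reagent; after 30 min at room temperature, luciferase output reflected CYP1A2 induction via AhR.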

[13] = target: Peroxisome proliferator-activated receptor alpha (Homo sapiens) (UniProt Q07869); assay: qHTS assay for small molecule agonists of the peroxisome proliferator-activated receptor alpha (PPARalpha) signaling pathway (AID 651778); conditions: PathHunter PPARalpha complementation, chemiluminescence, 6 h; max response: stronger effect = higher value; further: potency means the concentration at half of the fitted maximal effect; on max response: % of control where 0% means no effect
In short: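 Enzyme-fragment complementation assay in which ligand-bound PPARalpha translocates and forms an active enzyme that generates chemiluminescence. Cells were plated overnight, exposed to compound for 6 hr at 37 C, and then given detection reagent for 60 min at room temperature.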

[14] = qHTS assay for small molecule agonists of the antioxidant response element (ARE) signaling pathway measured by Nrf2-dependant transcriptional activity (AID 720636; active means well fitted curve in the direction sought with a large enough effect in the repeat runs; an effect the other way counts as inactive or inconclusive;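 further: HepG2 cells with an ARE-driven luciferase reporter; % of control where 0% means no effect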); conditions: ARE-luc HepG2, Nrf2 luciferase reporter, 16 h; series mostly up to 92.4 µM
In short: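 ONE-Glo luminescence, read 30 min after reagent addition at room temperature, reflected ARE reporter activity in HepG2 cells that had been incubated with compound for 16 hr at 37 C in 1% dialyzed FBS.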

[15] = qHTS assay for small molecule agonists of the antioxidant response element (ARE) signaling pathway measured by Nrf2-dependant transcriptional activity - cell viability counter screen (AID 720653; active means well fitted curve in the direction sought with a large enough effect in the repeat runs; an effect the other way counts as inactive or inconclusive; further: on the % scale 0 is the no-effect control and ±100 the full control effect); conditions: ARE-bla HepG2 viability, CellTiter-Glo ATP luminescence, 16 h; max response: stronger effect = lower value
In short: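 ARE-bla HepG2 cells treated with compounds for 16 h at 37C; this counter screen measures viability as intracellular ATP by CellTiter-Glo luminescence after 30 min at room temperature.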

[16] = qHTS assay for cell viability of HEK293 cells (AID 743288); conditions: ATP luminescence (CellTiter-Glo), 18 h; max response: stronger effect = lower value; further: on the % scale 0 is the no-effect control and ±100 the full control effect; nearly all actives have a fitted effect of over 50% in size
In short: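 Luminescent ATP quantitation served as the viability read-out. Cells (parental HEK293, 2,000/well) received compounds after at least 5 h at 37 C and were exposed for 18 h before a 30 min room-temperature reagent step.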

[17] = qHTS assay for cell viability of the p53RE-bla HCT-116 cell line (AID 743292); conditions: p53RE-bla HCT-116 viability, ATP luminescence, 16 h; series mostly up to 95 µM; further: on the % scale 0 is the no-effect control and ±100 the full control effect; nearly all actives have a fitted effect of over 55% in size
In short: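 After plating at 4,000 cells per well and a 5 h rest at 37 C, HCT-116 cells carrying p53RE-bla received test chemicals in DMSO. Sixteen hours later at 37 C, CellTiter-Glo was added and luminescence recorded following 30 min at room temperature.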

[18] = target: Nuclear receptor subfamily 1 group I member 2 (Rattus norvegicus) (UniProt Q9R1A7); assay: qHTS assay for small molecule activators of the rat pregnane X receptor (rPXR) signaling pathway (AID 651751; call rule not given here; further: 0% is about no effect); conditions: rPXR reporter cells, luciferase (One-Glo), 24 h
[19] = qHTS assay for small molecule activators of the human pregnane X receptor (PXR) signaling pathway (AID 720659; call rule not given here; further: 0% is about no effect); conditions: DPX-2 HepG2 CYP3A4-luciferase, 24 h; series mostly up to 92.3 µM
[20] = target: Peroxisome proliferator-activated receptor gamma (Homo sapiens) (UniProt P37231); assay: qHTS assay for small molecule agonists of peroxisome proliferator-activated receptor gamma signaling (AID 588536; active means well fitted curve in the direction sought with a large enough effect in the signal ratio, with a control signal flat, not every such curve was filed as active; the % refers to the signal ratio;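 further: 0% = DMSO basal wells and 100% = rosiglitazone at 2 µM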); conditions: HEK293 PPARg-UAS-bla, beta-lactamase ratio, 16 h, percent of rosiglitazone response, DMSO as zero; series mostly up to 76.7 µM
In short: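 Ratiometric blue/green fluorescence (405 nm excitation; 460 and 530 nm emission) from CCF4-loaded HEK293 reporter cells serves as signal. Exposure to test compounds lasts 16 h at 37 C in medium containing 1% charcoal/dextran-treated serum.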

Peroxisome proliferator-activated receptor delta (Homo sapiens), sequence (Q03181 whole entry, looked up): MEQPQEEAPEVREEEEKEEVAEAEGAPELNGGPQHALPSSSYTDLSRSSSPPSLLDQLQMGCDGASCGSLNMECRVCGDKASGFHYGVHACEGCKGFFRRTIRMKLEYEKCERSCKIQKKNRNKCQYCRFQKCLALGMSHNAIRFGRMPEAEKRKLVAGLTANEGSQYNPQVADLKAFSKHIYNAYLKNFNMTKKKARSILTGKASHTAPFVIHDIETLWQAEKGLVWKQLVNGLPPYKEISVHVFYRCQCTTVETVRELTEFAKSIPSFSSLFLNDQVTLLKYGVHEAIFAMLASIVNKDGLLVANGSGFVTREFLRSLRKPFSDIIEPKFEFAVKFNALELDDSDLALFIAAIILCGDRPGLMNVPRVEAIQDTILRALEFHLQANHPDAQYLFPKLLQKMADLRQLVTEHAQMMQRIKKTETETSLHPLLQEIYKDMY
Peroxisome proliferator-activated receptor gamma (Homo sapiens), sequence (P37231 whole entry, looked up): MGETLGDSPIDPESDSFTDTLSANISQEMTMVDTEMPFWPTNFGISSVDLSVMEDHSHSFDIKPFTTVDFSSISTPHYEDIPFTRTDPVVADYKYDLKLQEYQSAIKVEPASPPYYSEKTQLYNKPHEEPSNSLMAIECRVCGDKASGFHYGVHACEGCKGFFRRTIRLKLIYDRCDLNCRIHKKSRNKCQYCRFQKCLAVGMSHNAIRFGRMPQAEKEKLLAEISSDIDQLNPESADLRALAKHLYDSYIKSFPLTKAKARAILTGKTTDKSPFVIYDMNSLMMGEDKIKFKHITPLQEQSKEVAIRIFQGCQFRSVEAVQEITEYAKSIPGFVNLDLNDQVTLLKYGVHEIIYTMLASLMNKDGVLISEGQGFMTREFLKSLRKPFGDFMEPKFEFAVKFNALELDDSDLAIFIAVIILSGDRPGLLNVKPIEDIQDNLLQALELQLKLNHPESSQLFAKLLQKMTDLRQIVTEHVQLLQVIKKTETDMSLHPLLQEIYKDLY
Retinoic acid receptor RXR-alpha (Homo sapiens), sequence (P19793 whole entry, looked up): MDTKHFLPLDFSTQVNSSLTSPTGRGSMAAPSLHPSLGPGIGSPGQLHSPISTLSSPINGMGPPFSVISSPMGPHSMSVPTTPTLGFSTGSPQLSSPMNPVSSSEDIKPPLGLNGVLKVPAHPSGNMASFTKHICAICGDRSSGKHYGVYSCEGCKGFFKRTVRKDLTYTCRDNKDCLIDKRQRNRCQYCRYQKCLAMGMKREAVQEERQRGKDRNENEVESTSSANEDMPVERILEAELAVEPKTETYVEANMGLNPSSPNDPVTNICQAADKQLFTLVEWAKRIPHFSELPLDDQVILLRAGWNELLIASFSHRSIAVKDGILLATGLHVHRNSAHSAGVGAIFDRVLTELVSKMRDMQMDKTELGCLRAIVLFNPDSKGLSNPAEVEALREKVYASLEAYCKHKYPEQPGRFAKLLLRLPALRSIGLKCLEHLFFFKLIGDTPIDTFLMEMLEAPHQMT
Glucocorticoid receptor (Homo sapiens), sequence (P04150 whole entry, looked up): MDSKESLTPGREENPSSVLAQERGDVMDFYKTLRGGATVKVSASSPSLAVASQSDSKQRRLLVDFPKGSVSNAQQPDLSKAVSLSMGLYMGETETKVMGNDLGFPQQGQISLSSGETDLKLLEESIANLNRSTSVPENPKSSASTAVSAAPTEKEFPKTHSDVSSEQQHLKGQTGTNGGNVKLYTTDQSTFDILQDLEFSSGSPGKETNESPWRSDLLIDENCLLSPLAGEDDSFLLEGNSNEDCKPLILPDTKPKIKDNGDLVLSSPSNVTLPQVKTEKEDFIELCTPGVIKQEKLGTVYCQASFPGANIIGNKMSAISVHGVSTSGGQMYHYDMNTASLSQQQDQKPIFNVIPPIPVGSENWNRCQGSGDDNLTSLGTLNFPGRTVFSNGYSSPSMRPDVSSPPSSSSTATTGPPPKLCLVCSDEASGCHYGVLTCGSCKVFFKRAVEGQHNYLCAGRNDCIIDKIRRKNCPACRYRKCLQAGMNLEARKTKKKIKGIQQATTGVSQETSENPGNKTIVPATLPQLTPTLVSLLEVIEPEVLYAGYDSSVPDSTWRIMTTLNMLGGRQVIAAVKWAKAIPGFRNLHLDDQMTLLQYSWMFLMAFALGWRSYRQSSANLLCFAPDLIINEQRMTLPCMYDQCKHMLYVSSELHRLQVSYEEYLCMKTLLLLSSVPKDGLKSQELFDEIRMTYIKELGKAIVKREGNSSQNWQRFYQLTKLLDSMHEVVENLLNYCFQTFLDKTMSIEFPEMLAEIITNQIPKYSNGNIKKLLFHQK
Thyroid hormone receptor beta (Homo sapiens), sequence (P10828 whole entry, looked up): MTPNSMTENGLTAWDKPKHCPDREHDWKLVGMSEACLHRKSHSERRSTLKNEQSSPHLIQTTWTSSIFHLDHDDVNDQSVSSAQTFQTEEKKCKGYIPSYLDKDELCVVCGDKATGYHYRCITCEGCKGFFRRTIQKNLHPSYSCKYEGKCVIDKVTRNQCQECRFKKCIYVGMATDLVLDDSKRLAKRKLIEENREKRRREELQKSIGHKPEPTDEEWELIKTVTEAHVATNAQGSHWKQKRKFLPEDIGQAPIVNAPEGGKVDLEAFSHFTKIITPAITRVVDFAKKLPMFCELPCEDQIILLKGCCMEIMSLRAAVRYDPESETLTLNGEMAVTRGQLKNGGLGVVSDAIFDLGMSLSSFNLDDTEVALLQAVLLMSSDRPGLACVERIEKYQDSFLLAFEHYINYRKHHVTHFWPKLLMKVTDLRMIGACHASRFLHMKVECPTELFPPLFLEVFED
Nuclear receptor subfamily 1 group I member 2 (Rattus norvegicus), sequence (Q9R1A7 whole entry, looked up): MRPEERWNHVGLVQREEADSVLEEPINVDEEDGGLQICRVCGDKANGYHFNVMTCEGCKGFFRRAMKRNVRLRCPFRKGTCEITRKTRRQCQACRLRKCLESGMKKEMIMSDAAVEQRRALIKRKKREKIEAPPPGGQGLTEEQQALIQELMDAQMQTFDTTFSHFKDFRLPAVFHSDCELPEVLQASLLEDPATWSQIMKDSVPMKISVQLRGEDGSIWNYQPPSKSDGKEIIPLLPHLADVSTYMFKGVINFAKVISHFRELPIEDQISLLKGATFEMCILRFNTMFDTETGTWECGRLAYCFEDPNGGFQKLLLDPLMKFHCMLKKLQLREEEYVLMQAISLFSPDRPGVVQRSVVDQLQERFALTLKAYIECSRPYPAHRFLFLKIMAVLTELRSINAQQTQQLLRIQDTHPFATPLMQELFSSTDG
Vitamin D3 receptor (Homo sapiens), sequence (P11473 whole entry, looked up): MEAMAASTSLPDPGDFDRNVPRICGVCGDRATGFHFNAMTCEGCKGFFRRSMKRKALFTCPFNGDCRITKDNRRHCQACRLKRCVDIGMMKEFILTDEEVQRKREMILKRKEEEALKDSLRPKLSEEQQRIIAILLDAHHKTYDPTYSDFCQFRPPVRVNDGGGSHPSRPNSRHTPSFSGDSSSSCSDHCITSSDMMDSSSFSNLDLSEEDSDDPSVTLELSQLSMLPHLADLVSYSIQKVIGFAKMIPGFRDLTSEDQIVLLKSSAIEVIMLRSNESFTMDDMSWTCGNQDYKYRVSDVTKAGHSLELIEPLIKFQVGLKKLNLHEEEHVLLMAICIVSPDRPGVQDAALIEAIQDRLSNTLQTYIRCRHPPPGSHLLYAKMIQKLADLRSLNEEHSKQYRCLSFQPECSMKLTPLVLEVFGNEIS
Peroxisome proliferator-activated receptor alpha (Homo sapiens), sequence (Q07869 whole entry, looked up, the tested form may be a part): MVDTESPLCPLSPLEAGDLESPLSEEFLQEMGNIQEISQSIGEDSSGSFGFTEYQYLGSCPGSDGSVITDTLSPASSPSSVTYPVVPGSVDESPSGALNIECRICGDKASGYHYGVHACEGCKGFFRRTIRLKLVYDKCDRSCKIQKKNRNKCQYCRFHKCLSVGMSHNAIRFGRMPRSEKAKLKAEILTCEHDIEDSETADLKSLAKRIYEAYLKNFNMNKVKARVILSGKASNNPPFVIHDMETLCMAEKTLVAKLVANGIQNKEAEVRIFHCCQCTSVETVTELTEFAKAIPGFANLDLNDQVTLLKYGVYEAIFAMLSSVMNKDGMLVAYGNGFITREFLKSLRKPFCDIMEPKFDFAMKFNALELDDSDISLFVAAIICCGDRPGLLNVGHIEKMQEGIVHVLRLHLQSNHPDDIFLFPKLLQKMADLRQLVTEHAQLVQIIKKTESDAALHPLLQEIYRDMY

O=C(O)C(Oc1ccc(Cl)cc1)Oc1ccc(Cl)cc1
inactive: activation [1] -6.89% | Potency [2] | Potency [4] | outcome [5] | Potency [7] | Potency [8] | max response [10] -10.5% | activation [11] 2.64% | activation [12] -1.04% | max response [13] 4.93% | Potency [14] | max response [15] -5.82% | max response [16] -2.57% | Potency [17] | max response [18] -9.92% | outcome [19]
-7.28%: max response [9]
4.78%: max response [6]
-2.46%: max response [3]

CCOCCOCCOCCO
-7.49%: max response [6]
0.354%: max response [9]
inactive: outcome [20] | outcome [5] | Potency [7] | max response [10] -20% | activation [11] -1.32% | activation [12] -0.451% | max response [13] -1.08% | max response [15] 19.8% | max response [16] -2.83% | max response [18] 10.6% | outcome [19]

C[Si]1(C)O[Si](C)(C)O[Si](C)(C)O1
-6.48%: max response [9]
-11.7%: max response [3]
-4.52%: max response [6]
inactive: Potency [4] | outcome [20] | outcome [5] | Potency [7] | Potency [8] | max response [10] 2.26% | activation [11] -3.38% | activation [12] 1% | max response [13] 0.478% | Potency [14] | max response [15] -2.26% | max response [16] -1.41% | Potency [17] | max response [18] -5.54% | outcome [19]

CCCCCCC(O)CCCCCCCCCCC(=O)O (stereo not drawn)
active: Potency [13] 31.6 µM
-2.57%: max response [6]
31.3%: max response [3]
inactive: activation [1] -3.25% | Potency [4] | outcome [5] | Potency [7] | Potency [8] | activation [12] -0.827% | max response [15] -0.036% | max response [16] -10.3% | Potency [17] | max response [18] 0.495% | outcome [19]

CS(C)=O
23%: max response [3]
-13.1%: max response [9]
inactive: activation [1] -5.87% | Potency [2] | Potency [4] | outcome [20] | outcome [5] | Potency [8] | max response [10] 10.4% | activation [11] 1.22% | activation [12] 0.193% | max response [13] 0.892% | Potency [14] | max response [15] 16.4% | max response [16] 1.99% | max response [18] 2.97% | outcome [19]

CCCCCCCCCCCC[N+](C)(C)[O-]
inactive: activation [1] 6.56% | Potency [4] | outcome [20] | outcome [5] | Potency [8] | activation [11] 1.24% | activation [12] 9.07% | max response [13] 0.14% | max response [15] -6.24% | max response [16] -22.6% | Potency [17]
-19.7%: max response [3]
